# The panel holds about 79,000 compounds, 15% with a hit somewhere; the sample as a whole holds those more often. A number with no mark means an inactive call. Calls of active or inactive are those of the source. Cut-off read from the data, not from the text of the source: active = growth inhibition above about 70%; inactive = the rest.
# How the values were obtained:
# [1] = NCI Yeast Anticancer Drug Screen. Data for the rad50 strain (AID 155);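 note: 0% = growth of vehicle-only cultures of the same strain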; settings: S. cerevisiae rad50 strain growth inhibition, hits give high values
# In short: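 Compounds were tested on a yeast strain with an engineered DNA damage repair alteration; the reported value is growth inhibition normalised to vehicle treatment.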
# [2] = NCI Yeast Anticancer Drug Screen. Data for the mec2-1 strain (AID 157); settings: S. cerevisiae mec2-1 strain, hits give high values
# In short: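 Growth inhibition is read against vehicle-treated controls after compound exposure of the mec2-1 yeast strain, which is defective in DNA damage repair or cell cycle control.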
# [3] = NCI Yeast Anticancer Drug Screen. Data for the sgs1 mgt1 strain (AID 161);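 note: 0% = growth of cultures given vehicle only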; settings: S. cerevisiae sgs1 mgt1 strain, hits give high values
# In short: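 Percent growth inhibition was derived by comparing compound-exposed mutant yeast with vehicle-exposed cultures. The strain carries alterations in DNA damage repair.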
# [4] = NCI Yeast Anticancer Drug Screen. Data for the cln2 rad14 strain (AID 165);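 note: 0% = growth equal to vehicle treated cultures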; settings: S. cerevisiae cln2 rad14 strain, hits give high values
# In short: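 Growth inhibition, relative to vehicle-treated controls, is the read-out. The test organism is a yeast strain with defined genetic alterations, cln2 rad14.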
# [5] = NCI Yeast Anticancer Drug Screen. Data for the bub3 strain (AID 167); settings: S. cerevisiae bub3 mutant strain, hits give high values
# In short: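 Growth of a checkpoint-deficient yeast mutant is measured after compound exposure. Values represent inhibition relative to vehicle.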
# [6] = NCI Yeast Anticancer Drug Screen. Data for the mlh1 rad18 strain (AID 175); settings: S. cerevisiae mlh1 rad18 strain growth inhibition, hits give high values
# In short: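 Cells of a genetically altered yeast strain, deficient in DNA damage repair, were treated with compound. Their growth was then compared with that of vehicle-treated cultures to give inhibition.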
# [7] = at 5.0 µM (retest, dose inferred, filed as 0.5)
# [8] = at 50.0 µM (retest, dose inferred, filed as 5.0)
Compound,"growth inhibition [1, 7] [%]","growth inhibition [1, 8]",growth inhibition ([1]; at 50.0 µM),"growth inhibition [2, 7] [%]","growth inhibition [2, 8]",growth inhibition ([2]; at 50.0 µM),"growth inhibition [3, 7] [%]","growth inhibition [3, 8]",growth inhibition ([3]; at 50.0 µM),"growth inhibition [4, 7] [%]","growth inhibition [4, 8]",growth inhibition ([4]; at 50.0 µM),"growth inhibition [5, 7] [%]","growth inhibition [5, 8]",growth inhibition ([5]; at 50.0 µM),"growth inhibition [6, 7] [%]","growth inhibition [6, 8]",growth inhibition ([6]; at 50.0 µM)
COc1ccc(CN2CCCN(Cc3ccc(OC)cc3)C2Cc2cc(Cl)ccc2OC)cc1,-3,58%,82.4% (active),-3,61%,48.8%,-44,63%,80.7% (active),-6,19%,33.4%,-5,56%,56.5%,18,85% (active),77.8% (active)
Cc1c2cnccc2c(C)c2c1c1ccccc1n2CCCN,22,73% (active),91.7% (active),14,33%,67.6%,5,50%,77.3% (active),17,32%,72.3% (active),29,35%,84.6% (active),16,58%,82.1% (active)
Nc1ccc2ccccc2c1N=Nc1ccccc1,6,97% (active),98.3% (active),0,99% (active),99% (active),3,98% (active),99.1% (active),-8,96% (active),96.6% (active),0,98% (active),98.5% (active),2,92% (active),97.6% (active)
COc1ccc(-c2c(CO)cc(OC)c(OC)c2OC)c(CO)c1,-1,6%,93.5% (active),-9,21%,98.8% (active),-5,22%,64.5%,-2,10%,98% (active),1,43%,98.7% (active),13,41%,99% (active)
CC1OC(OC2C(Oc3c(-c4ccc(O)c(O)c4O)oc4cc(O)ccc4c3=O)OC(CO)C(O)C2O)C(O)C(O)C1O (stereo not given),-4,-8%,22.9%,-5,0%,-5.3%,-5,1%,-7.95%,7,0%,-8.85%,-1,0%,3.25%,-5,-6%,-10.7%
C/C(=N\OS(=O)(=O)O)SC1OC(CO)C(O)C(O)C1O (stereo not given),3,-17%,3.1%,-2,-13%,-4.8%,-1,11%,-7.4%,-16,18%,-0.95%,-2,-3%,-8.15%,6,-3%,-11%
COc1ccc2c(c1)CCC(N1CCCC(O)C1)C2 (stereo not given),13,98% (active),48.9%,12,99% (active),56%,12,98% (active),87.2% (active),25,99% (active),23.2%,11,99% (active),91.2% (active),14,98% (active),71.4% (active)
O=c1[nH]cnc2nc(I)[nH]c12,1,3%,14.8%,-9,-3%,0.05%,-5,5%,-0.3%,1,-7%,38.5%,-1,-8%,30.1%,7,-5%,6%
C[n+]1c2ccc(Cl)cc2nc2cc(-c3ccccc3)ccc21,15,98% (active),98.6% (active),23,99% (active),99% (active),32,99% (active),98.9% (active),7,98% (active),98.2% (active),54,98% (active),98.9% (active),39,98% (active),98.6% (active)
COc1ccc(C(=O)Cc2ccc(Cl)cc2)cc1OC,-12,-1%,6.3%,-7,-13%,2.65%,-14,-17%,10.5%,9,-3%,-4.45%,-1,-1%,3.55%,-17,-22%,16.6%
